Test results from paper PMC7862700, “An all-to-all approach to the identification of sequence-specific readers for epigenetic DNA modifications on cytosine”.

How the values were obtained:
Experiment in all cases: DAPPL (digital affinity profiling via proximity ligation, sequencing); 10 mM Tris-HCl pH 7.5, 50 mM NaCl, 1 mM DTT, 4% glycerol, room temperature, 30 min; GST-TFs on glutathione beads, 16-mer random dsDNA library, 0.1% formaldehyde crosslink after washing; high values mean tight binding
FLI1 = target: T1, FLI1 (Homo sapiens, UniProt Q01543 1-452); conditions: protein: recombinant; tags: N-terminal GST; dsDNA, one strand shown
T1 sequence: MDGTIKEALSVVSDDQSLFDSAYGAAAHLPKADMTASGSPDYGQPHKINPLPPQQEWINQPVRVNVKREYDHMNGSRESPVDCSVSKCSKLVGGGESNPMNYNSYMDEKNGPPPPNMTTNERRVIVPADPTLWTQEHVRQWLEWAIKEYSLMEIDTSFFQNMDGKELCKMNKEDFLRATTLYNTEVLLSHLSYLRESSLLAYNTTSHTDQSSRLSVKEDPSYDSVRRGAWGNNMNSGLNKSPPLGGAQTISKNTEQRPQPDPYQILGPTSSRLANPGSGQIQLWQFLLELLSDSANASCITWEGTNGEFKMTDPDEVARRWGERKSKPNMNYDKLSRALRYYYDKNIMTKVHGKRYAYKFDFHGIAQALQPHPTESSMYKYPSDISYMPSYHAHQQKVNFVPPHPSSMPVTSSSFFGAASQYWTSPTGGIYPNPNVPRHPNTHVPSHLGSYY
In short: (§1)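 GST fusions of human transcription factors were expressed in yeast and captured with glutathione beads. Once given DNA barcodes and pooled alongside a tag-only sample, they were incubated for 30 min at room temperature with 200 nmole of a random double-stranded 16-mer DNA library in Tris/NaCl/DTT/glycerol buffer, then washed, crosslinked (0.1% formaldehyde), proximity-ligated, PCR-amplified and sequenced on an Illumina NextSeq500. The binding signal of each hexamer is its read frequency for a factor divided by its frequency for the tag-only sample.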

ELK1 = target: T2, ELK1 (Homo sapiens, UniProt P19419 1-428); conditions: protein: recombinant; tags: N-terminal GST; dsDNA, one strand shown
T2 sequence: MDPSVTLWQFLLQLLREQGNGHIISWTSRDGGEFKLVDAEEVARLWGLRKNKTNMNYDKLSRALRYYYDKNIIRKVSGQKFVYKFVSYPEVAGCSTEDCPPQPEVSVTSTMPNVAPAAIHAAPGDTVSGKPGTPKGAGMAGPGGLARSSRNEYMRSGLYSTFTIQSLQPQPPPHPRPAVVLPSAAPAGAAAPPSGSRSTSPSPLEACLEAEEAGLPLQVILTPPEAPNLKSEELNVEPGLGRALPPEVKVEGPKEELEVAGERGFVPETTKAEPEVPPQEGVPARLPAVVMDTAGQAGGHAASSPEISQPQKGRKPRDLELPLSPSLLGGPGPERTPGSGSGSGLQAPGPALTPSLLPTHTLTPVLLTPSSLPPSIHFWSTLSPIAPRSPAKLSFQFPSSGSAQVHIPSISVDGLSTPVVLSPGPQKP
In short: as §1

GABPA = target: T3, GABPA (Homo sapiens, UniProt Q06546 1-454); conditions: protein: recombinant; tags: N-terminal GST; dsDNA, one strand shown
T3 sequence: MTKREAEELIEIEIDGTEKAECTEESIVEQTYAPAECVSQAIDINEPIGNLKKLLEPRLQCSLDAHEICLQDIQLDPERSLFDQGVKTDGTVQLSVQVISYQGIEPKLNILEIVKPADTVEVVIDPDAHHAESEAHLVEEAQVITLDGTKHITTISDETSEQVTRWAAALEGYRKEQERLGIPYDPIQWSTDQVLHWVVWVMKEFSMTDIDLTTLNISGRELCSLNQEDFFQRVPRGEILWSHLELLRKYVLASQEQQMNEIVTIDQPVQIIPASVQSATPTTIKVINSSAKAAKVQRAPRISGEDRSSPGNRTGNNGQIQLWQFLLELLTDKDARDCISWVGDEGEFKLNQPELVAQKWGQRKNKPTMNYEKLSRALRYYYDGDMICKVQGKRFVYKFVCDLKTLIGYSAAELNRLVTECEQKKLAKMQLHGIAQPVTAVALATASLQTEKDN
In short: as §1

ERG = target: T4, ERG (Homo sapiens, UniProt P11308 1-479); conditions: protein: recombinant; tags: N-terminal GST; dsDNA, one strand shown
T4 sequence: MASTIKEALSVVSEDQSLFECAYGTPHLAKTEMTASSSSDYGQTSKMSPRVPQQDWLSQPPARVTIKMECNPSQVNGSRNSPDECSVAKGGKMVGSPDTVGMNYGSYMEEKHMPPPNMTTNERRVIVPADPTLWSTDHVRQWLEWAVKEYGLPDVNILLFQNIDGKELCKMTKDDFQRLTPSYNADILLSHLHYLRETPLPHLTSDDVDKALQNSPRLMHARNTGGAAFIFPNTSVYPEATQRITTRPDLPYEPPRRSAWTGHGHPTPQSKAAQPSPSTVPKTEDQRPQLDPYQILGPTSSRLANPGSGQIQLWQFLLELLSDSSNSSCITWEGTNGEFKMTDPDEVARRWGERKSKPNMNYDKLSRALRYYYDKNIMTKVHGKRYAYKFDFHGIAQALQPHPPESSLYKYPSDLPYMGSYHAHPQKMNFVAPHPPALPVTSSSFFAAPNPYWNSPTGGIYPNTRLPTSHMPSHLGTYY
In short: as §1

ELF1 = ELF1 (Homo sapiens, UniProt P32519 1-619); conditions: protein: recombinant; tags: N-terminal GST; dsDNA, one strand shown
Sequence of ELF1 (P32519 whole entry): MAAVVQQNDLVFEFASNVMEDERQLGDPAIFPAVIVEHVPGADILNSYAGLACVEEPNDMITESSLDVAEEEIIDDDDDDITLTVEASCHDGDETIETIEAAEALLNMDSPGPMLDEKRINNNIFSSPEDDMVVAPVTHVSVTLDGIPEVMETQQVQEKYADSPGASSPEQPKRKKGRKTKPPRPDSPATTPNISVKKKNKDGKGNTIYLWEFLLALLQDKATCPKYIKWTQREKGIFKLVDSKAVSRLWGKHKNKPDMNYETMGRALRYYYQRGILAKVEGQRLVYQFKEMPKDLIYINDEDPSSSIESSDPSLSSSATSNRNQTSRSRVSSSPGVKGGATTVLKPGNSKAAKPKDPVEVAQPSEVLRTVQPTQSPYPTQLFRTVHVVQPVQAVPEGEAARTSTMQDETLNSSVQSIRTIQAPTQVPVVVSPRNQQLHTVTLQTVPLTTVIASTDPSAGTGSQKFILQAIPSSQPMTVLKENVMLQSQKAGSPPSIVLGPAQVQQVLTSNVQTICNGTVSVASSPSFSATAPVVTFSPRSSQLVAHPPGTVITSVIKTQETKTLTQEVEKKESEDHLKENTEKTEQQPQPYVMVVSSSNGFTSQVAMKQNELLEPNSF
In short: as §1

EHF = target: T5, EHF (Homo sapiens, UniProt Q9NZC4 1-300); conditions: protein: recombinant; tags: N-terminal GST; dsDNA, one strand shown
T5 sequence: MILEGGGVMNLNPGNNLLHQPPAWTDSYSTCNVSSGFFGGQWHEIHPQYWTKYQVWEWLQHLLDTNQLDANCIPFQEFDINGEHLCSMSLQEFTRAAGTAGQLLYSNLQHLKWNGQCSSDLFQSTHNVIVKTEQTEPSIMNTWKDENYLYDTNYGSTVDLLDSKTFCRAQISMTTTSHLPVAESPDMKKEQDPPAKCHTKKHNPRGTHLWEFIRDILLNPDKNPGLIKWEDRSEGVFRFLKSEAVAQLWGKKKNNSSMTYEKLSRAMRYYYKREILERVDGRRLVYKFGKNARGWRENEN
In short: as §1

SPI1 = SPI1 (Homo sapiens, UniProt P17947 1-270); conditions: protein: recombinant; tags: N-terminal GST; dsDNA, one strand shown
In short: as §1

SPIB = SPIB (Homo sapiens, UniProt Q01892 1-262); conditions: protein: recombinant; tags: N-terminal GST; dsDNA, one strand shown
Sequence of SPIB (Q01892 whole entry): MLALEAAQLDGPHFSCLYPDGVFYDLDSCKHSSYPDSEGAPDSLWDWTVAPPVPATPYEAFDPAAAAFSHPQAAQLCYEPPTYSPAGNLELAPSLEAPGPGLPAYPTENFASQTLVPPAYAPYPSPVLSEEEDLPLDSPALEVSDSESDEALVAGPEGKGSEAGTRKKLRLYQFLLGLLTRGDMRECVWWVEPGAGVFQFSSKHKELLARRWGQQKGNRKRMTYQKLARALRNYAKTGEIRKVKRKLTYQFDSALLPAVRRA
In short: as §1

ELK3 = target: T6, ELK3 (Homo sapiens, UniProt P41970 1-407); conditions: protein: recombinant; tags: N-terminal GST; dsDNA, one strand shown
T6 sequence: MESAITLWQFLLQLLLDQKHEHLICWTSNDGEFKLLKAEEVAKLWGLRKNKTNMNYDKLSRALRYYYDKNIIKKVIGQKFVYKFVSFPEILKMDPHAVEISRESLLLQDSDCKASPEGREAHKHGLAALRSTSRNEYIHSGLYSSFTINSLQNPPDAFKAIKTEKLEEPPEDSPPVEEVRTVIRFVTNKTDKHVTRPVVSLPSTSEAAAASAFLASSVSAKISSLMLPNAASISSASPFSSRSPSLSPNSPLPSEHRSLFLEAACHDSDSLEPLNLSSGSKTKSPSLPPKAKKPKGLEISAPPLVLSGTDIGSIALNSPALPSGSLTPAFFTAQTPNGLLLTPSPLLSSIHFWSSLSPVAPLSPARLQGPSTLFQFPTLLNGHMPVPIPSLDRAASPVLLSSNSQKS
In short: as §1

FEV = target: T7, FEV (Homo sapiens, UniProt Q99581 1-238); conditions: protein: recombinant; tags: N-terminal GST; dsDNA, one strand shown
T7 sequence: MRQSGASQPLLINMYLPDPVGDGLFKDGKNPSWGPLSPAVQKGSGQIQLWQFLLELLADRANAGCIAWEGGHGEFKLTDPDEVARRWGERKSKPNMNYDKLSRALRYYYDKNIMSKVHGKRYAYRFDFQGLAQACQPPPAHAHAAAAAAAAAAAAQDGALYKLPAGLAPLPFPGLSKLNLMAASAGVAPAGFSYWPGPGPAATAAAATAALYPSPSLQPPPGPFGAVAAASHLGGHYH
In short: as §1

ETV5 = ETV5 (Homo sapiens, UniProt P41161 1-510); conditions: protein: recombinant; tags: N-terminal GST; dsDNA, one strand shown
Sequence of ETV5 (P41161 whole entry): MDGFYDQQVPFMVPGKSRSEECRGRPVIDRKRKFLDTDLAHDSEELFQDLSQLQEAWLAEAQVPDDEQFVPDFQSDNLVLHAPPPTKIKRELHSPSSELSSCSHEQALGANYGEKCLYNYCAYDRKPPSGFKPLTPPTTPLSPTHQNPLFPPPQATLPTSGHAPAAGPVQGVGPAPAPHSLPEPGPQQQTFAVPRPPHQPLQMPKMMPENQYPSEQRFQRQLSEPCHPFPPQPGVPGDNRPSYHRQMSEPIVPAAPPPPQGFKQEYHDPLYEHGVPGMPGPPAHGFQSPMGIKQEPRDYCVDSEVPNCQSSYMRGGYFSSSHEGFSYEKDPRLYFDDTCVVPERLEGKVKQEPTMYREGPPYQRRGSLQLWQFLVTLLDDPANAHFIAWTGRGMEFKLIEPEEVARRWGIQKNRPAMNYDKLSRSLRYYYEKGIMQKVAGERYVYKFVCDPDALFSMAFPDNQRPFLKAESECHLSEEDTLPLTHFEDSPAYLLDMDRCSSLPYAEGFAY
In short: as §1

HSF1 = HSF1 (Homo sapiens, UniProt Q00613 1-529); conditions: protein: recombinant; tags: N-terminal GST; chain copies: 3; dsDNA, one strand shown
Sequence of HSF1 (Q00613 whole entry): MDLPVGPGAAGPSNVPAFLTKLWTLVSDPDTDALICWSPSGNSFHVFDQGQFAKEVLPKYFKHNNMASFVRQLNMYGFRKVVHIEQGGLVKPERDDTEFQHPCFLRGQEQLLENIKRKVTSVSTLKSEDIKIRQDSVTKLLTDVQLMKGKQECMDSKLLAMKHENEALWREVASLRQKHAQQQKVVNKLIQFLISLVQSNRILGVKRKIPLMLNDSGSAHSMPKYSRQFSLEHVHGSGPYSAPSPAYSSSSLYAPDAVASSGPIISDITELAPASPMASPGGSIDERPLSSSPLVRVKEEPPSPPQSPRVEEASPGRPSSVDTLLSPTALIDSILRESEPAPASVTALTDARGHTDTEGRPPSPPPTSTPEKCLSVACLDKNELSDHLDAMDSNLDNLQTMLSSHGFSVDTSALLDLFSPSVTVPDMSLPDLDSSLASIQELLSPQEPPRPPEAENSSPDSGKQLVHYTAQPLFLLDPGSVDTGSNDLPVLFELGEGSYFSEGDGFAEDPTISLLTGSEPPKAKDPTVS
In short: as §1

SPIC = target: T8, SPIC (Homo sapiens, UniProt Q8N5J4 1-248); conditions: protein: recombinant; tags: N-terminal GST; dsDNA, one strand shown
T8 sequence: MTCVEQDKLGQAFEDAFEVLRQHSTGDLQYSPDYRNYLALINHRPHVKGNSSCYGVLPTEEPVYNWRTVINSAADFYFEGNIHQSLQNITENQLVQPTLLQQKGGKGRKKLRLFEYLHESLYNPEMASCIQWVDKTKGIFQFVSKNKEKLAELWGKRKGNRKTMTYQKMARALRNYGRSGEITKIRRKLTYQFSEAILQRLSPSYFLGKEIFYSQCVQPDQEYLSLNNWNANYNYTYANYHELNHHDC
In short: as §1

ELF4 = ELF4 (Homo sapiens, UniProt Q99607 1-663); conditions: protein: recombinant; tags: N-terminal GST; dsDNA, one strand shown
Sequence of ELF4 (Q99607 whole entry): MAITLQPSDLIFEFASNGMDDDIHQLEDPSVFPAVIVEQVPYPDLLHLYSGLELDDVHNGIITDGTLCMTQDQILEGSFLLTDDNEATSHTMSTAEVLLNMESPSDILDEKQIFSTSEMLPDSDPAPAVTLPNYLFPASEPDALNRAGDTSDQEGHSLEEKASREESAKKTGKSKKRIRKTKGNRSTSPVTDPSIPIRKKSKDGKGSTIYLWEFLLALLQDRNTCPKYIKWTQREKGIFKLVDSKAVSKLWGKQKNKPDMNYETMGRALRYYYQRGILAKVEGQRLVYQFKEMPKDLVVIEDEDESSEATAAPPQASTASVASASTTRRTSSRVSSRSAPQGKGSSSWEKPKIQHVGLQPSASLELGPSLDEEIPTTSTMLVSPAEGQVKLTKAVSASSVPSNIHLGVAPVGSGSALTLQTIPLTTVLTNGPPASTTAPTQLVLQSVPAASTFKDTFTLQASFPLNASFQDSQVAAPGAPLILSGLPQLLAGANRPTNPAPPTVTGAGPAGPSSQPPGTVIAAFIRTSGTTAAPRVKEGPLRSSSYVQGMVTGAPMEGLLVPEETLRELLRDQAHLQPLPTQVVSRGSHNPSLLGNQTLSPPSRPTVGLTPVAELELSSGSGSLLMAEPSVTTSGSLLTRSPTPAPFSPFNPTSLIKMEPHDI
In short: as §1

ELK4 = target: T9, ELK4 (Homo sapiens, UniProt P28324-2 1-405); conditions: protein: recombinant; tags: N-terminal GST; dsDNA, one strand shown
T9 sequence: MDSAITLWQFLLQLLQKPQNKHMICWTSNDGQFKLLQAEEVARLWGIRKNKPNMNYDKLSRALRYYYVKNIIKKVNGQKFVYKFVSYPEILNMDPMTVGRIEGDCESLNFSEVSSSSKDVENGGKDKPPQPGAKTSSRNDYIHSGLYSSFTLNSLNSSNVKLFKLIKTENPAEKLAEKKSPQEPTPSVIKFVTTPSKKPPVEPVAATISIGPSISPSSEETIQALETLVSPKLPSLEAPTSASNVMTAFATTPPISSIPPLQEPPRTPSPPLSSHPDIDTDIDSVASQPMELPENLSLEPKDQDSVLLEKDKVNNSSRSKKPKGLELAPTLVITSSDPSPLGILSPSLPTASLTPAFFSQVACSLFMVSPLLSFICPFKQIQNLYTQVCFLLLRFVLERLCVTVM
In short: as §1

ETV2 = target: T10, ETV2 (Homo sapiens, UniProt O00321 1-342); conditions: protein: recombinant; tags: N-terminal GST; dsDNA, one strand shown
T10 sequence: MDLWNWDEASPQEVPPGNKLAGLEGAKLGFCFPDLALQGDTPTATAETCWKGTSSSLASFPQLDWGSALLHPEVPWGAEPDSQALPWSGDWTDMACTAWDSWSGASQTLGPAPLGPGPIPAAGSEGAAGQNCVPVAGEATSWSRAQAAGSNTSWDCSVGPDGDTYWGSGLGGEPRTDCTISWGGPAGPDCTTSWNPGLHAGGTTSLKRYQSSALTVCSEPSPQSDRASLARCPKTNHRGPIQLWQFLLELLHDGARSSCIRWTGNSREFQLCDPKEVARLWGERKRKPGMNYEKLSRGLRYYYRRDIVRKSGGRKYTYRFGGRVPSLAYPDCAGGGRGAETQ
In short: as §1

ELF3 = target: T11, ELF3 (Homo sapiens, UniProt P78545 1-371); conditions: protein: recombinant; tags: N-terminal GST; dsDNA, one strand shown
T11 sequence: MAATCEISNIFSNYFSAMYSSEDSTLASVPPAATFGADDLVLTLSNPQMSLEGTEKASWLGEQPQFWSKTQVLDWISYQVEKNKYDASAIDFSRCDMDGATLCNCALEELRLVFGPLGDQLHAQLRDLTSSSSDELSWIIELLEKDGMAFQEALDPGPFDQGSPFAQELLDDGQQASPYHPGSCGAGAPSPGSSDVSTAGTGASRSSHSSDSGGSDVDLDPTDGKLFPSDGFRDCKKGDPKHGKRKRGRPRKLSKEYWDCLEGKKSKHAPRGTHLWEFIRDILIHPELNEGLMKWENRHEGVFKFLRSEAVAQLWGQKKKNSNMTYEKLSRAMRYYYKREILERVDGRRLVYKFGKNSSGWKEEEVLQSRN
In short: as §1

ETV1 = ETV1 (Homo sapiens, UniProt P50549 1-477); conditions: protein: recombinant; tags: N-terminal GST; dsDNA, one strand shown
Sequence of ETV1 (P50549 whole entry): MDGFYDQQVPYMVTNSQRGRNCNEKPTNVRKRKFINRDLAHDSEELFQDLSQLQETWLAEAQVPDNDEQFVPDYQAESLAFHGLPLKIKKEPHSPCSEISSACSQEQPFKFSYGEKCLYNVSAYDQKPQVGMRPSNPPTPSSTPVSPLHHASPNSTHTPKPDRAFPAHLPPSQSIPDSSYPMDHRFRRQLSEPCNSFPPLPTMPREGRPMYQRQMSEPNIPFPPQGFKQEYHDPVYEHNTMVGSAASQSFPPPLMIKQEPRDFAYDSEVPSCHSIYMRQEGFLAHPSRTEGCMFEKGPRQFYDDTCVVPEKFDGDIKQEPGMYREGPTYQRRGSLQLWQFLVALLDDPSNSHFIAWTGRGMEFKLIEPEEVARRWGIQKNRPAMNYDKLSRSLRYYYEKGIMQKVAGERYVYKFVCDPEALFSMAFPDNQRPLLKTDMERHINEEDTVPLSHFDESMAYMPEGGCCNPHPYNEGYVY
In short: as §1

AACATG
binding signal (FLI1): 1.24 fold enrichment (6-mer frequency, TF over GST control)
binding signal (ELK1): 1.21 fold enrichment (6-mer frequency, TF over GST control)
binding signal (GABPA): 1.15 fold enrichment (6-mer frequency, TF over GST control)
binding signal (ERG): 1.16 fold enrichment (6-mer frequency, TF over GST control)
binding signal (ELF1): 1.22 fold enrichment (6-mer frequency, TF over GST control)
binding signal (EHF): 1.05 fold enrichment (6-mer frequency, TF over GST control)
binding signal (SPI1): 1.15 fold enrichment (6-mer frequency, TF over GST control)
binding signal (SPIB): 1.16 fold enrichment (6-mer frequency, TF over GST control)
binding signal (ELK3): 1.19 fold enrichment (6-mer frequency, TF over GST control)
binding signal (FEV): 1.1 fold enrichment (6-mer frequency, TF over GST control)
binding signal (ETV5): 1.23 fold enrichment (6-mer frequency, TF over GST control)
binding signal (HSF1): 1.1 fold enrichment (6-mer frequency, TF over GST control)
binding signal (SPIC): 1.28 fold enrichment (6-mer frequency, TF over GST control)
binding signal (ELF4): 1.23 fold enrichment (6-mer frequency, TF over GST control)
binding signal (ELK4): 1.25 fold enrichment (6-mer frequency, TF over GST control)
binding signal (ETV2): 1.19 fold enrichment (6-mer frequency, TF over GST control)
binding signal (ELF3): 1.26 fold enrichment (6-mer frequency, TF over GST control)
binding signal (ETV1): 1.13 fold enrichment (6-mer frequency, TF over GST control)
